Source: PubChem BioAssay (several laboratories)
Only some compounds are listed: those with a hit (about 1.6% of all), similar ones and a draw of the others.
GRK2 inh – blocks RNA aptamer binding to human GRK2 | P25098 | bead flow cytometry, FAM-aptamer displacement from GRK2 | inhibition of aptamer binding, % at 10 µM | actives 0.59% (n = 330,000) | AID 488847;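 active = inhibition of aptamer binding above 40%, roughly 3 SD of noise, on plates passing a quality check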;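 note: median bead fluorescence of bound FAM aptamer so fluorescent compounds give negative values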
Target sequence (P25098 whole entry, looked up): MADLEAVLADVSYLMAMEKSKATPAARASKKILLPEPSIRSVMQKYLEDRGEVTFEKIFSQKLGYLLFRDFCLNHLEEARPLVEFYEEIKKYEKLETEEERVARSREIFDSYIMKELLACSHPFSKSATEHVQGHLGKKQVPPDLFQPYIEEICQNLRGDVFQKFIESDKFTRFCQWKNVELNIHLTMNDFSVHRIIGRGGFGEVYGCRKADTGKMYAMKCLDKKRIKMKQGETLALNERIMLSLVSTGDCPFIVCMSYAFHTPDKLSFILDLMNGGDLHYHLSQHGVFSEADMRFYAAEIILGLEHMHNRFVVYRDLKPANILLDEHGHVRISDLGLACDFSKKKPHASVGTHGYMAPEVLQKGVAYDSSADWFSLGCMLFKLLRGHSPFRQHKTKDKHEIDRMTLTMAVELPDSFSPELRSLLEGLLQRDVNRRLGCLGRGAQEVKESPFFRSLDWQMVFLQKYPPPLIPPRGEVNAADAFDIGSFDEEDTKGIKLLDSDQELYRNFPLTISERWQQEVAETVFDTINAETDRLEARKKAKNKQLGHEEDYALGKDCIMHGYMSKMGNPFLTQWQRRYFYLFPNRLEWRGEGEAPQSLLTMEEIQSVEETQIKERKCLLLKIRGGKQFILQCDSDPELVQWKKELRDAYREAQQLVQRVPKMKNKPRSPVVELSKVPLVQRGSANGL
Efflux pump mplx – antifungal efflux pump inhibition, Nile Red retention. actives 0.44% (n = 330,000). S. cerevisiae Candida pump triplex. inhibition, % at 10 µM. AID 485275;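 active = plate passing quality check with inhibition over a set limit, or well fluorescence over plate mean plus 4 SD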;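 note: Nile Red retained in pooled yeast measured as flow cytometry median fluorescence; higher means more Nile Red kept so more efflux inhibition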
Yeast superoxide – caloric restriction mimetics inhibiting age-related superoxide in yeast; S. cerevisiae aged cells, superoxide DHE fluorescence; active compounds read low; superoxide response (% of plate mean), % at 10 µM; actives 0.18% (n = 330,000); AID 2690;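 active = superoxide response under a set limit, about three screen SD below normal, cut at about 65% in these data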;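 note: yeast aged for seven days with compound at 30 °C before DHE staining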
ATG4B inhibitor – blocks human ATG4B protease cleavage of LC3 substrate | AID 504462 | ATG4B cleavage of LC3-PLA2, NBD-HPC fluorescence, 1 h | inhibition, % at 8.33 µM | actives 0.51% (n = 340,000); in the data active = inhibition above about 40%
GRK2 inh confirm – human GRK2 inhibition confirmation, cherry pick 1; shares compounds with GRK2 inh; bead-bound GRK2, FAM-aptamer displacement, flow cytometry; aptamer displacement, % at 10 µM; actives 4% (n = 2,000);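 active = aptamer displacement above 40%, near three times the noise of non-fluorescent compounds, on plates passing quality checks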;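 note: negative values mostly reflect intrinsic compound fluorescence rather than true enhancement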
Aptamer quench – counter-screen for GRK2 aptamer inhibitors: fluorescent aptamer quenchers; fluorescence change (kMESF span), kMESF (concentration not given with the values); Fluorescent RNA aptamer beads, quenching, flow cytometry; active compounds read high; shares compounds with GRK2 inh; 110 tested, under 10 active;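 active = compounds whose bead fluorescence drops by more than 37 kMESF across the dose range, marking them as dye quenchers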
Aptamer quench SP – aptamer fluorescence quenching in GRK2 counter-screen; 2,000 tested, under 10 active; Carboxyfluorescein RNA aptamer on beads, flow cytometry quenching; active compounds read low; fluorescence response (% of DMSO), % at 10 µM; AID 504580; shares compounds with GRK2 inh;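 active = compounds that quench the bead-bound fluorescent RNA probe, cutting fluorescence to under half of the solvent control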;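 note: counterscreen run without GRK2 so only probe quenching by compound is measured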
GRK2 CP2 – human GRK2 inhibition confirmation, cherry pick 2 | shares compounds with GRK2 inh | bead-bound GRK2, FAM-aptamer displacement, flow cytometry | inhibition of aptamer binding, % at 10 µM | 360 tested, under 10 active;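 active = inhibition of aptamer binding above 40%, about triple the noise seen with nonglowing compounds, on plates passing quality control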;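 note: negative values mostly come from compounds that fluoresce themselves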
Aptamer quench 2 – aptamer fluorescence quenching in GRK2 counter-screen dose response; 25 tested, under 10 active; Streptavidin beads, FAM-RNA aptamer fluorescence quenching, flow cytometry; change in fluorescence (kMESF span), kMESF (test concentration not listed); AID 504819; shares compounds with GRK2 inh;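 active = compounds quenching the bead-bound labeled aptamer, with fluorescence dropping by more than 37 kMESF over the dose range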
FAM quench CP2 – counter-screen for GRK2 binding hits: quenchers of fluorescent RNA aptamer; shares compounds with GRK2 inh; carboxyfluorescein RNA aptamer beads, flow cytometry quenching; active compounds read low; fluorescence response vs DMSO, % at 10 µM; 360 tested, under 10 active;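 active = response vs DMSO under 50%, meaning signal dropped by over half, treated as fluorescence quencher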;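 note: labelled aptamer on streptavidin beads without GRK2 as a quench counter-screen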
FAM quench DR – counter-screen for GRK2 aptamer binding inhibitors: aptamer fluorescence quenching; shares compounds with GRK2 inh; Bead-bound FAM RNA aptamer fluorescence quenching, flow cytometry; active compounds read low; fluorescence ratio to DMSO, % at 11.1 µM; 35 tested, under 10 active; AID 588496;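 active = compounds that dim the fluorescent label, raw bead signal shifting by over 33 units between lowest and highest dose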
Each line names hits and unclear results; the compound was inactive in the other large screens (follow-up assays come after a bar, where shown).

Cc1ccccc1NC(=O)CCS(=O)(=O)c1ccc(Br)s1	GRK2 inh 67 | GRK2 inh confirm inactive | Aptamer quench inactive | Aptamer quench SP inactive | FAM quench DR inactive
COc1ccc(CCNC(=O)CCS(=O)(=O)c2ccc(Br)cc2)cc1OC	none | GRK2 inh confirm inactive | Aptamer quench inactive | Aptamer quench SP inactive | FAM quench DR inactive
CSCCC(NS(=O)(=O)c1ccccc1F)C(=O)NCc1cccs1 (configuration not stated)	GRK2 inh 61 | GRK2 inh confirm inactive | Aptamer quench SP inactive
O=C(CSc1ncccn1)Nc1ccc(Cl)c(S(=O)(=O)N2CCOCC2)c1	none
CCCCN1C(=O)/C(=C2/Sc3ccccc3N2C)S/C1=N\c1ncn[nH]1	none
COC(=O)C1=C(C)NC(C)=C(C(=O)OC)C1C(=O)OCC(=O)Nc1ccc(C(C)=O)cc1	GRK2 inh 75 | GRK2 inh confirm inactive | Aptamer quench SP inactive
NC(=O)C1CCN(CC(=O)Nc2cccnc2Cl)CC1	GRK2 inh 42 | GRK2 inh confirm inactive | Aptamer quench SP inactive
COc1cccc(-c2nnc(NC(=O)c3ccc(Cl)s3)o2)c1	GRK2 inh 52 | GRK2 inh confirm inactive | Aptamer quench SP inactive
Cc1nnc(NC(=O)CCS(=O)(=O)c2ccccc2)s1	none | GRK2 inh confirm inactive | Aptamer quench SP inactive
O=Cc1ccc(-c2ccccc2C(=O)O)o1	none
CCOc1ccccc1NC(=S)N(CCC(C)C)C1CCN(C(C)=O)CC1	none
c1coc(CNc2c3c(nc4ccccc24)CCC3)c1	none | GRK2 CP2 inactive | FAM quench CP2 inactive
O=C(O)c1ccccc1-c1c2cc(I)c(=O)c(I)c-2oc2c(I)c(O)c(I)cc12	GRK2 inh 61.0 | GRK2 inh confirm 80.1 | Aptamer quench inactive | Aptamer quench SP inactive
CCC(CC)C(=O)OCC(=O)Nc1ccc(S(=O)(=O)N2CCOCC2)cc1OC	GRK2 inh 51 | GRK2 inh confirm inactive | Aptamer quench SP inactive
CCOc1ccc2nc(NS(=O)(=O)c3ccc4c(c3)n(C)c(=O)n4C)sc2c1	GRK2 inh 61 | GRK2 inh confirm inactive | Aptamer quench SP inactive
CCC(CO)[n+]1c(C)cc(/C=C2\Sc3ccccc3N2Cc2ccccc2)cc1C (configuration not stated)	GRK2 inh 71 | GRK2 inh confirm inactive | Aptamer quench SP inactive
O=C(NCCc1c[nH]c2ccccc12)c1ccc([N+](=O)[O-])cc1	GRK2 inh 41.0 | GRK2 CP2 inactive | FAM quench CP2 inactive
CCn1ncc(Br)c1C(=O)Nc1ccccc1C(F)(F)F	none
CC(CCc1ccccc1)NC(=O)CC(C)c1ccccc1 (configuration not stated)	none
O=C(CCS(=O)(=O)c1ccc(Br)cc1)NCc1ccc(F)cc1	GRK2 inh 87 | GRK2 CP2 54 | Aptamer quench 2 inactive | FAM quench CP2 inactive
CC(CNc1ccccc1O)C(=O)O (configuration not stated)	GRK2 inh 62 | GRK2 CP2 inactive | FAM quench CP2 inactive
OCCC1CN(Cc2cccc3c2OCO3)CCN1C1CCCCC1 (configuration not stated)	GRK2 inh 99 | GRK2 inh confirm inactive | Aptamer quench SP inactive
COC(=O)c1ccccc1NC(=O)CCS(=O)(=O)c1ccc(Br)s1	none | GRK2 inh confirm inactive | Aptamer quench inactive | Aptamer quench SP inactive | FAM quench DR inactive
O=C(Nc1nncs1)C12CC3CC(CC(Cl)(C3)C1)C2	none
Cc1nnc(SCC(=O)Nc2ccc(S(N)(=O)=O)cc2)n(N)c1=O	none | GRK2 inh confirm inactive | Aptamer quench SP inactive
COc1ccc(CC(=O)N/N=C(\C)c2cccs2)cc1	none
COc1ccc(CCNC(=O)CCNC(=O)c2ccc(Br)cc2)cc1OC	none
O=C(CN1CCN(c2ccc(F)cc2)CC1)Nc1ccc(-n2cnnn2)cc1	none
COc1cccc(C(NC(C)=O)c2ccc3cccnc3c2O)c1 (configuration not stated)	GRK2 inh 80 | GRK2 inh confirm inactive | Aptamer quench SP inactive
CC1(C)CC(=O)C2=C(C1)NC(Nc1nc3ccccc3o1)=NC21CCCC1	none
O=C(CSc1ccccc1)Nc1ccc(Cl)c(S(=O)(=O)N2CCOCC2)c1	none | GRK2 inh confirm inactive | Aptamer quench SP inactive
Cc1ccc2c(c1)Oc1ccc(NC(=O)CCl)cc1C(=O)N2	GRK2 inh 41 | GRK2 inh confirm inactive | Aptamer quench SP inactive
COC(=O)c1ccccc1NS(C)(=O)=O	none
CCCc1c(C(=O)N/N=C(\C)c2ccc(O)cc2)nnn1-c1nonc1N	none
CCOc1ccc(NC(=O)c2ccc(N3CC4CC(C3)c3cccc(=O)n3C4)c(N)c2)cc1 (configuration not stated)	GRK2 inh 93 | GRK2 inh confirm inactive | Aptamer quench SP inactive
NC(=O)c1ccsc1NC(=O)CS(=O)(=O)c1ccccc1	none | GRK2 CP2 inactive | FAM quench CP2 inactive
O=[N+]([O-])c1cccc2c(S(=O)(=O)N3CCOCC3)cccc12	GRK2 inh 89 | GRK2 inh confirm inactive | Aptamer quench SP inactive
CC1(C)NC(=O)N(CC(=O)Nc2ccc(-n3cnnn3)cc2)C1=O	none | GRK2 inh confirm inactive | Aptamer quench SP inactive
Cc1ccc(N(CC(=O)Nc2ccccc2-c2ccccc2)S(=O)(=O)c2ccccc2)c(C)c1	none | GRK2 inh confirm inactive | Aptamer quench SP inactive
COc1ccc(C)cc1NC(=O)CSc1nnc(-c2ccc(OC)c(OC)c2)n1N	none
CCOc1cccc(-c2nnc(SCC(=O)Nc3cc(OC)cc(OC)c3)n2N)c1	none
COC(=O)c1ccccc1Nc1ccccc1	GRK2 inh 54 | GRK2 inh confirm inactive | Aptamer quench SP inactive
